Only some compounds are listed: those with a hit (about 15% of all), similar ones and a draw of the others.
ELG1 DNA repair – ELG1-dependent DNA repair inhibition; HEK293T ELG1-luciferase reporter, luminescence, 16 h; DNA damage induced by 5-fluorouridine; Potency, µM (titrated, usually from 46.1 µM), usual class: inhibitors; 330,000 tested, 2.3% active; AID 504467; note: nearly all actives have a fitted effect of over 55% in size
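DMSO vehicle served as the neutral condition. Each well held 2,000 cells given 5-fluorouridine plus compound; after 16 hr at 37 °C/5% CO2, ONE-Glo was added and luciferase measured 30 min later.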
ALOX12 inh – blocks human arachidonate 12S-lipoxygenase | AID 1671190 | purified 12hLO, xylenol orange hydroperoxide absorbance | P18054 | Potency, µM (top dose mostly 108 µM), usual class: inhibitors | 580,000 tested, 1.1% active
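Hydroperoxide product was detected by ferrous iron/xylenol orange as the 573 to 405 nm absorbance ratio. Arachidonic acid at 40 uM (final) was turned over for 30 min at room temperature by 150 nM human 12hLO, pH 7.0 Hepes buffer, after 15 min compound preincubation.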
RORg inh – blocks mouse ROR gamma transcriptional activity | 310,000 tested, 5.4% active | AID 2551 | Drosophila S2 Gal4-RORgamma UAS-luciferase reporter, 20 h | Potency, µM (highest dose often 53.6 µM), hits mostly inhibitors | P51450; note: nearly all actives have a fitted effect of over 60% in size
Target sequence (P51450 whole entry, looked up, the tested form may be a part): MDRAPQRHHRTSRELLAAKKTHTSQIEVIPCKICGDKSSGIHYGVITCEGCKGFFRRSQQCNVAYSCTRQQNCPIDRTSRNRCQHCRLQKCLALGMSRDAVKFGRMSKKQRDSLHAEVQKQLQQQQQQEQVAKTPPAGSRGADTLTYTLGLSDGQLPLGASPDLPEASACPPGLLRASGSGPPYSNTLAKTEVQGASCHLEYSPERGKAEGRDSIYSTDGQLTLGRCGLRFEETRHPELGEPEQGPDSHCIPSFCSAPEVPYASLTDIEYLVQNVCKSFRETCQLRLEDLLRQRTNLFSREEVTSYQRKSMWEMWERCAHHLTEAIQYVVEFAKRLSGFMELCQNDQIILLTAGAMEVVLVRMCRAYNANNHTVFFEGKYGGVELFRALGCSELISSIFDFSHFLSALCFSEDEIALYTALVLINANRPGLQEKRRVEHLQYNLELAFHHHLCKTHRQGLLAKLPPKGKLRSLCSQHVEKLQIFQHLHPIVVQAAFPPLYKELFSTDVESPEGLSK
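Luciferase reporter read in Schneider cells carrying Gal4-RORγ (mouse) and UAS-Photinus luciferase; cells given compound 1 h before 700 uM copper sulfate induction, then incubated 20 h at ambient temperature.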
VP16 counter – inhibits Gal4-VP16 luciferase reporter, ROR gamma counter-screen; Drosophila S2 Gal4-VP16 UAS-luciferase, luminescence, 20 h; Potency, µM (series often up to 53.6 µM), hits mostly inhibitors; 310,000 tested, 3.5% active; AID 2546;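 note: Gal4-VP16 expression switched on by copper sulfate through the metallothionein promoter; nearly all actives have a fitted effect of over 50% in size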
DT40 TDP1 CPT – DT40-hTDP1 cell growth loss with CPT; chicken DT40 Tdp1-/-;hTDP1 cells + 20 nM CPT, ATP luminescence, 48 h; Potency, µM (titrated, usually from 46.2 µM), usual class: inhibitors; 420,000 tested, 12% active; note: nearly all actives have a fitted effect of over 55% in size
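Chicken DT40 Tdp1-/- cells complemented with human TDP1, 400 cells/well, exposed to compounds plus 20 nM camptothecin for at least 48 h at 37 C; viability read as ATP content by CellTiter-Glo luminescence.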
TDP1 cell noCPT – qHTS for Inhibitors of human tyrosyl-DNA phosphodiesterase 1 (TDP1): qHTS in cells in absence of CPT; DT40 Tdp1-/- hTDP1 cells, no CPT, ATP luminescence, 48 h; Potency, µM (titrated, usually from 46.2 µM), usual class: inhibitors; 420,000 tested, 15% active; note: nearly all actives have a fitted effect of over 55% in size
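Chicken DT40 Tdp1-/- cells complemented with human TDP1, screened without camptothecin (DMSO vehicle only), 400 cells/well. Compounds pin-transferred, cells incubated at 37 °C for at least 48 hr. Growth read as ATP-dependent luminescence (CellTiter-Glo, 30 min at RT).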
Numbers stand for hits; . = inactive; ? = inconclusive; / = no result given; [ ] = another dose, or the depositor's remark. Calls come from the whole dose curve; as a rule, active = well fitted curve in the direction sought with a large enough effect; inconclusive = small, poorly fitted or top-dose-only effect, or another doubt; inactive = no such curve, though single readings can be large; an effect the other way counts as inactive or inconclusive.

SMILES	ELG1 DNA repair	ALOX12 inh	RORg inh	VP16 counter	DT40 TDP1 CPT	TDP1 cell noCPT
CCCCCCn1c(-c2ccco2)nc2oc3cc(OC)ccc3c(=O)c2c1=O	?	?	?	.	?	20.6µM
CC(=O)Nc1ccc(Nc2nc(C)c([N+](=O)[O-])c(Nc3ccccc3)n2)cc1	15µM	.	?	13µM	23µM	18µM
O=C(Nc1ccccc1Cl)C12CC3CC(CC(C3)C1)C2	/	.	/	/	/	/
O=C(Sc1ccccc1)c1cccc(Cn2cc(C(F)(F)F)ccc2=O)c1	.	.	.	.	18.4µM	16.4µM
COc1ccc(C(c2sc3ncnn3c2O)N2CCN(c3ccccc3F)CC2)cc1OC (centres undefined)	?	.	.	.	12µM	21µM
COC(=O)C(NC(=O)c1ccc(OC)cc1)(Nc1nc(C2CC2)cs1)C(F)(F)F (centres undefined)	/	.	/	/	/	/
Cc1nc(Nc2ccccc2)[nH]c(=O)c1CCC(C)C	?	.	.	?	7.3µM	?
COc1ccc(N(C(=O)CNC(C)=O)C2(C(=O)Nc3c(C)cccc3C)CCCCC2)cc1	/	.	/	/	/	/
COCc1nc(C2CCN(C(=O)c3cccnc3)C2)no1 (centres undefined)	/	.	/	/	/	/
CCCOc1ccc(NC(=O)c2cccc3ccccc23)c2cccnc12	/	.	/	/	/	/
O=C(Nc1ccc(NC(=O)c2cc([N+](=O)[O-])ccc2N2CCOCC2)cc1)c1cccs1	.	.	.	.	?	?
CC(=O)Nc1nonc1NC(=O)CSc1nc2ccccc2o1	.	.	0.79µM	4µM	?	?
CCOc1ccc(N=Nc2c(=O)[nH]n3c(C)cc(C)nc23)cc1	.	.	?	.	.	.
CC(=O)Nc1ccc(Nc2nc(C)c([N+](=O)[O-])c(N(C)c3ccccc3)n2)cc1	21µM	.	.	.	?	?
O=C(NCCc1nc2ccccc2n1CCOc1ccccc1)C1CCCCC1	/	/	/	/	?	.
O=C(Nc1cc([N+](=O)[O-])ccc1N1CCCC1)c1ccccc1	.	.	.	.	.	.
O=c1[nH]c(N2CCN(c3ccccc3)CC2)nc2c1CCCC2	?	.	.	.	?	23.1µM
Cc1cccc(N(Cc2cc(=O)[nH]c3ccccc23)C(=O)CCl)c1	?	?	18µM	?	4.1µM	5.2µM
Cc1ccccc1OCC(=O)Nc1ccc2nc(SCC(=O)N3CCOCC3)sc2c1	/	.	/	/	?	5.8µM
O=C(NCC1CCCO1)c1ccc2c(=O)n(CC3CCCO3)c(SCC(=O)N3CCCC3)nc2c1 (centres undefined)	.	.	.	.	.	0.23µM
CCN(C[C@H]1N[C@@](CC)(C(=O)OC)[C@H]2C(=O)N(Cc3ccccc3)C(=O)[C@@H]12)C(=O)c1ccc(F)cc1	16µM	?	/	/	.	?
COc1ccc(CNC(=O)c2ccc(C)cc2)cc1	/	.	.	.	/	/
Cc1ccc(S(=O)(=O)c2cnc(-c3ccccc3)nc2N2CCCCC2)cc1	.	.	.	.[10 µM]	?	?
COc1cccc(CCC2CCCNC2)c1 (centres undefined)	/	.	/	/	/	/
Cc1ccc(NC(=O)N2CCCCCC2)c(C)c1	?	.	.	.	.	.

Compound activity from PubChem BioAssay.
